Measured values as given in PubChem BioAssay AID2476 (The Scripps Research Institute Molecular Screening Center, 2010).
Active and inactive are the calls of the source. How the calls were made is not given here.

Assay: fluorescent intercalator displacement from DNA, late-stage follow-up, counter-screen for HCV NS3 helicase inhibitor project, biochemical, fluorescence, dose response (AID 2476)
With `COc1cc(C2C(C(=O)c3ccc(C)o3)=C(O)C(=O)N2c2cc(C)on2)ccc1OCc1ccccc1` (configuration not stated) the IC50 was > 79.4 µM (inactive). With `CCCCCOc1ccc(C2C(C(=O)c3ccc(C)o3)=C(O)C(=O)N2c2cc(C)on2)cc1` (configuration not stated) the IC50 was > 79.4 µM (inactive). With `COc1ccc(C=NNC(=O)c2cc(O)c(O)c(O)c2)cc1COc1ccc(C(=O)OCC(C)C)cc1` the IC50 was > 79.4 µM (inactive). For `Cc1ccc(C(=O)C2=C(O)C(=O)N(Cc3ccco3)C2c2cccc(Cl)c2)o1` (configuration not stated), the IC50 was > 79.4 µM (inactive). In the case of `CCOc1cccc(C2C(C(=O)c3ccc(C)o3)=C(O)C(=O)N2Cc2ccccc2)c1` (configuration not stated), the IC50 is reported as > 79.4 µM (inactive). In the case of `COc1cccc(-n2c(SCc3cc(=O)oc4cc(O)c(O)cc34)nc3ccccc3c2=O)c1`, the IC50 is reported as > 79.4 µM (inactive). With `Cc1cc(N2C(=O)C(O)=C(C(=O)c3ccc(C)o3)C2c2ccc(OCc3ccccc3)cc2)no1` (configuration not stated) the IC50 was > 79.4 µM (inactive).
